# A selection: hits, their analogues and other compounds. The true share with any hit is near 19%.
# Gal4-VP16 FLuc: VP16 counterscreen qHTS for inhibitors of ROR gamma transcriptional activity | Drosophila S2 Gal4-VP16 UAS-luciferase, luminescence, 20 h | hit rate 3.5% among 310,000 | AID 2546, 2010 | Potency, µM (doses to about 53.6 µM), for inactives: at the top dose activity, negative = inhibition, usual class: inhibitors;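 further: Gal4-VP16 expression switched on by copper sulfate through the metallothionein promoter; nearly all actives have a fitted effect of over 50% in size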
# TDP1 block: qHTS Assay for Inhibitors of Tyrosyl-DNA Phosphodiesterase (TDP1); Tyrosyl-DNA phosphodiesterase 1 (Homo sapiens), Q9NUW8; hit rate 0.28% among 350,000; recombinant TDP1, AlphaScreen DNA substrate cleavage; Potency, µM (highest dose often 130 µM), for inactives: at the top dose activity change, negative = inhibition, most hits filed as inhibitors; further: nearly all actives have a fitted effect of over 40% in size
# Target sequence (Q9NUW8 whole entry, looked up): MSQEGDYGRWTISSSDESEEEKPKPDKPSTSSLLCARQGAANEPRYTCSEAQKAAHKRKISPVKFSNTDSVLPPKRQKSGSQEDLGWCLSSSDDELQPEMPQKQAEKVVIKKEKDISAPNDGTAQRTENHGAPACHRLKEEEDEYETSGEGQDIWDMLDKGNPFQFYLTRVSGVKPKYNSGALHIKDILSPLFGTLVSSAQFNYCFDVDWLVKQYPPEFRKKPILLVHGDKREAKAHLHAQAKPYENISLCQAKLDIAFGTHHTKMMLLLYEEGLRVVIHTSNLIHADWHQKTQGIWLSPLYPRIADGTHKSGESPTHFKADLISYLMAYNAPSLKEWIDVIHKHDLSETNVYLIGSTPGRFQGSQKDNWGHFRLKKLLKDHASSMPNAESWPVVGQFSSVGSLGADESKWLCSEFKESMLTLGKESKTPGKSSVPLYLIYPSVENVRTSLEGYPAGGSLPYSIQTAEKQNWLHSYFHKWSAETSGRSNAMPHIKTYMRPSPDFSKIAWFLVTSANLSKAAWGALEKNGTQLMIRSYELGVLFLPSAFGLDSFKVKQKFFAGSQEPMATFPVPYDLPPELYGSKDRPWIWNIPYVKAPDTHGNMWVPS
#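 Compounds were preincubated with Tdp1 (1 nM final) for 15 min at room temperature before substrate (15 nM final) started a 5 min reaction; beads (10 ug/ml final) were then added for 10 min before AlphaScreen detection.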
# RORg inh: qHTS for inhibitors of ROR gamma transcriptional activity | Potency, µM (series often up to 53.6 µM), for inactives: top-dose activity change, negative = inhibition, hits mostly inhibitors | hit rate 5.4% among 310,000 | Drosophila S2 Gal4-RORgamma UAS-luciferase reporter, 20 h | AID 2551, 2010 | Nuclear receptor ROR-gamma (Mus musculus), P51450; further: nearly all actives have a fitted effect of over 60% in size
#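 A Gal4/UAS one-hybrid system in insect cells: metallothionein-promoter Gal4–ROR gamma fusion plus Photinus luciferase reporter. Copper sulfate 700 uM final, 20 hr ambient incubation, luminescent detection after 10 min with reagent.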
# TDP1 cell CPT: qHTS for Inhibitors of human tyrosyl-DNA phosphodiesterase 1 (TDP1): qHTS in cells in presence of CPT. chicken DT40 Tdp1-/-;hTDP1 cells + 20 nM CPT, ATP luminescence, 48 h. Potency, µM (titrated, usually from 46.2 µM), for the others: at the top dose activity change, negative = growth inhibition, hits mostly inhibitors. hit rate 12% among 420,000. AID 686979, 2013; further: nearly all actives have a fitted effect of over 55% in size
#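 Chicken DT40 Tdp1-/- cells stably complemented with human TDP1 were seeded at 400 cells/well in medium containing 20 nM camptothecin, exposed to pin-transferred compounds, and grown at 37 °C for at least 48 hr. Viability was read as ATP luminescence.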
# TDP1 cell noCPT: qHTS for Inhibitors of human tyrosyl-DNA phosphodiesterase 1 (TDP1): qHTS in cells in absence of CPT | Potency, µM (top dose mostly 46.2 µM), without a hit: top-dose activity change, negative = growth inhibition, usual class: inhibitors | AID 686978, 2013 | DT40 Tdp1-/- hTDP1 cells, no CPT, ATP luminescence, 48 h | hit rate 15% among 420,000; further: nearly all actives have a fitted effect of over 55% in size
#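 Stably hTDP1-transfected Tdp1-null chicken DT40 cells were treated with library compounds minus camptothecin and grown for at least 48 hr at 37 °C, after which cellular ATP was quantified by luminescence.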
# * = called active by the depositor; ? = inconclusive; . = not tested or not shown; [ ] = remark or other dose. The call rests on the fitted dose curve; in most records, active means well fitted curve in the direction sought with a large enough effect; inconclusive means small, poorly fitted or top-dose-only effect, or another doubt; inactive means no such curve, though single readings can be large; an effect the other way counts as inactive or inconclusive. On the % scale 0 is the no-effect control and ±100 the full control effect; potency means the concentration at half of the fitted maximal effect.
SMILES,Gal4-VP16 FLuc,TDP1 block,RORg inh,TDP1 cell CPT,TDP1 cell noCPT
Cc1nc2c(C(=O)NCCc3ccccc3Cl)c[nH]n2c(=O)c1Cl,-1.9%,6.3%,8.9%,-1.1%,-18.7%
CS(=O)(=O)c1ccc(C(=O)OCC(=O)Nc2cccnc2Cl)cc1[N+](=O)[O-],.,0.1%,.,6.51µM*,8.2µM*
Cc1ccc(C)c(NC(=O)Cn2c(=O)n(Cc3ccc4c(c3)OCO4)c(=O)c3oc4ccccc4c32)c1,.,5.1%,.,2.91µM*,2.91µM*
Cc1cc(C)nc(NC(=S)Nc2ccc(Br)cc2Cl)c1,?,5.3%,0.562µM*,6.51µM*,6.51µM*
CC(=O)Nc1ccc(NC(=O)c2ccc(-c3c(C)noc3C)c3ccoc23)cc1,.,.,.,20.6µM*,?
CCCc1cc(=O)[nH]c(N/N=C/C=C\c2ccccc2)n1,3.6%[10 µM],2.7%,7.08µM*,0.8%,?
CCN(CC)c1ccccc1/C=C/[n+]1ccc(CCCCI)c2ccccc21,.,.,.,0.631µM*,0.562µM*
CCOC(=O)N1CCN(C(=O)c2ccc3c(c2)N=C(C)c2cc(Cl)ccc2S3)CC1,-7.5%,5.0%,?,?,11.6µM*
CCOc1ccc(Cc2c(Cl)nc(SC)nc2OC)cc1,-6.9%,0.0%,18.5%,-7.6%,-12.9%
CCN(CC)c1ccc(/C=N/NC(=S)NC)c(O)c1,1.78µM*,5.4%,0.794µM*,0.731µM*,0.517µM*
CC(=O)c1ccc(O)c(CO)c1,2.5%,4.8%,-7.9%,-11.0%,-23.3%
OC1(c2cccs2)CN(c2ccccc2)C2=[N+]1CCCC2 (stereo not given),2.0%,3.5%,-13.7%,-0.7%,-3.9%
C/C(=N\Nc1ccc([N+](=O)[O-])cc1[N+](=O)[O-])C(C)(C)C(C(=O)O)C(=O)O,11.0%,1.8%,-1.2%,12.5%,11.0%
C=CC[C@@H](CC(=O)N(CCO)Cc1ccccc1)C(=O)N[C@H](COC(=O)[C@@H](CC=C)CC(=O)OC(C)(C)C)Cc1ccccc1,.,0.0%,.,18.4µM*,?
COc1ccc(-c2cnc3c(-c4ccc(F)cc4)cnn3c2N)cc1,17.3%,.,-33.4%,-12.2%,0.2%
C=C1/C(=C\C=C2/CCC[C@]3(C)[C@@H]([C@H](C)/C=C/[C@@H](O)C4CC4)CC[C@@H]23)C[C@@H](O)C[C@@H]1O,-25.2%,.,-12.3%,.,.
Cc1cccc(CNC(=O)c2ccc(Cn3c(SCc4ccccc4)nc4cccnc43)cc2)c1,.,9.9%,.,?,16.4µM*
COc1cc(O)c(NC(C)=O)c2nonc12,3.7%,0.0%,-7.1%,-15.4%,-16.5%
COc1cc2c(cc1CC=C(C)C)C(=O)C[C@@H](c1ccc(O)cc1)O2,11.2µM*,16.1%,-40.3%,.,.
COc1ccc(NC(=O)Cn2nc(-c3ccccc3)c3cnc4ccc(C)cc4c32)cc1,.,1.9%,.,?,?
CSc1cccc(NC(=O)Cn2cnc(S(=O)(=O)N3CCCC3)c2)c1,-3.5%,1.6%,12.3%,4.3%,22.2%
CCOC(=O)C1CCCN(S(=O)(=O)CCNC(=O)c2ccc(F)cc2)C1 (stereo not given),.,-0.5%,.,23.0%,-28.5%
C/C(=N\NC(=S)NCCc1ccccc1)c1ccc(Cl)cc1Cl,6.31µM*,2.9%,1.78µM*,?,16.4µM*
Cc1nn(C)c(=O)n1-c1ccccc1,-23.5%,-1.2%,-14.5%,13.9%,-7.4%
COc1ccc2sc(-c3ccc(SC)cc3)c(C#CC(C)(C)O)c2c1,.,-4.1%,.,?,?
SMILES,Gal4-VP16 FLuc,TDP1 block,RORg inh,TDP1 cell CPT,TDP1 cell noCPT
O=c1c2ccc(Cl)cc2[nH]c(=S)n1CCC1=CCCCC1,2.51µM*,2.6%,1.26µM*,-20.4%,-25.1%
O=C(CN1C2=NCCCN2c2ccccc21)c1cccc(Br)c1,-5.5%,5.1%,0.6%,?,23.1µM*
Clc1ccccc1CSc1nnc(Cn2cnc3ccccc32)n1-c1ccccc1,-7.4%,5.3%,15.8%,?,?
Cn1c(=O)c2c(nc(NCCc3ccccc3)n2Cc2cccc(Br)c2)n(C)c1=O,.,.,.,11.6µM*,13µM*
Cc1ccc(CN(C)c2ccc(S(=O)(=O)N3CCCC3)cn2)cc1,.,-3.2%,.,?,?
COc1ccc(S(=O)(=O)Nc2c(C(=O)O)[nH]c3ccc(OC)cc23)c(OC)c1,-8.7%,13.7%,-15.8%,1.0%,-17.1%
Cc1ccc(NS(=O)(=O)c2ccc(C(=O)N3CCN(c4ncccn4)CC3)cc2)cc1,1.26µM*,6.5%,-44.8%,?,7.31µM*
CC1(C)CC2(OC2c2ccccc2)C(=O)c2ccccc21 (stereo not given),.,.,.,-3.3%,?
O=C(CSc1nc(-c2ccccc2)cn1-c1ccccc1F)Nc1ccc(F)cc1,.,10.3%,.,18.4µM*,?
Cc1cccc(CNC(=O)C2CCN(c3nnc(-n4c(C)ccc4C)s3)CC2)c1,.,7.6%,.,?,16.4µM*
O=C(Nc1ccc(-c2nnco2)cc1)c1ccccc1,3.5%,2.2%,0.1%,-11.2%,-5.0%
C/C(=N/NC(=O)CN(c1ccccc1)S(=O)(=O)c1ccccc1)c1ccccc1O,0.794µM*,.,0.708µM*,18.4µM*,9.2µM*
COc1ccccc1Cn1nc(C(=O)O)c2ccccc2c1=O,-3.6%,9.6%,-4.0%,-1.1%,-27.5%
COc1ccccc1C(=O)NNc1ncc(C)s1,-15.6%,7.4%,-39.1%,?,?
CCN1C(=O)C(O)(CC(=O)c2ccc(-n3cccc3)cc2)c2ccccc21 (stereo not given),-4.4%,4.9%,22.6%,?,?
COc1ccccc1NC(=O)N(Cc1nnc2n1CCCCC2)c1ccc(F)cc1,.,-2.7%,.,1.6%,-18.3%
C=CCC[C@H](Cc1ccc(F)cc1)C(=O)OC[C@H](Cc1c[nH]c2ccccc12)NC(=O)[C@H](CC=C)CC(=O)N(CCO)Cc1ccccc1,.,2.7%,.,?,25.9µM*
Cc1nnc(NC(=O)CSc2nc(CC(C)C)nc3c2c(=O)n(C)c(=O)n3C)s1,5.6%,0.0%,-21.1%,16.4µM*,10.3µM*
COC(=O)c1[nH]c2cc(OC)c(OC)cc2c1NC(=O)CN1CCN(Cc2ccccc2)CC1,-21.2%,4.1%,-28.5%,.,.
Cc1cc2ccccc2c(=O)[nH]1,1.3%,2.3%,-14.9%,-29.1%,-11.5%
O=C(c1cnc(-c2ccc(Cl)cc2)s1)c1ccc(Cl)cc1Cl,0.9%,1.0%,45.0%,-3.6%,-28.3%
CC(C)Oc1ccc(CN2CCC2(C)C(=O)Nc2cnc3ccccc3c2)cc1 (stereo not given),.,.,.,18.4µM*,?
